Experiments:
[1] = molecular target: T1, Inhibitor of nuclear factor kappa-B kinase subunit epsilon (Homo sapiens) (UniProt Q14164); conditions: at 1 µM;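 note: reported values are averaged percent inhibition figures against human IKKε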
T1 sequence (whole entry): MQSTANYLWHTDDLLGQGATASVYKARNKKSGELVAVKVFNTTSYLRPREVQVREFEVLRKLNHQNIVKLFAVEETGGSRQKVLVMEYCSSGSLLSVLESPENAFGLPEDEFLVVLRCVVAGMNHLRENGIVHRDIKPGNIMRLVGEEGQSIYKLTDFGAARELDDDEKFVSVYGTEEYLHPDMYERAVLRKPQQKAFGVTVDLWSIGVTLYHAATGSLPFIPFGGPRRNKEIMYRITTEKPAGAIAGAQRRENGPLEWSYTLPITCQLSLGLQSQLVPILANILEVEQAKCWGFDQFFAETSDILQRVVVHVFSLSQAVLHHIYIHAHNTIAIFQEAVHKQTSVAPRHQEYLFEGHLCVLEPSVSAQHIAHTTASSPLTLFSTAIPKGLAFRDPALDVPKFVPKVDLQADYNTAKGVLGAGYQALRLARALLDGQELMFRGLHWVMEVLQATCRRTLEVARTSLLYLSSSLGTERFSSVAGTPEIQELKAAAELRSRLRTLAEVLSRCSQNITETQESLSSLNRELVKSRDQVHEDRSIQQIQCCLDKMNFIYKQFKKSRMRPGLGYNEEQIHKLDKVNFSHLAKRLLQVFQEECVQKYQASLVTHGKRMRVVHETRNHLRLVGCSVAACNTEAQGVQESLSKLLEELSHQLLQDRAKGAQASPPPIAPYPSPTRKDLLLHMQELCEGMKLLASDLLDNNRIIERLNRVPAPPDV

[2] = molecular target: T2, Serine/threonine-protein kinase Nek1 (Homo sapiens) (UniProt Q96PY6); conditions: at 0.1 µM
T2 sequence (whole entry): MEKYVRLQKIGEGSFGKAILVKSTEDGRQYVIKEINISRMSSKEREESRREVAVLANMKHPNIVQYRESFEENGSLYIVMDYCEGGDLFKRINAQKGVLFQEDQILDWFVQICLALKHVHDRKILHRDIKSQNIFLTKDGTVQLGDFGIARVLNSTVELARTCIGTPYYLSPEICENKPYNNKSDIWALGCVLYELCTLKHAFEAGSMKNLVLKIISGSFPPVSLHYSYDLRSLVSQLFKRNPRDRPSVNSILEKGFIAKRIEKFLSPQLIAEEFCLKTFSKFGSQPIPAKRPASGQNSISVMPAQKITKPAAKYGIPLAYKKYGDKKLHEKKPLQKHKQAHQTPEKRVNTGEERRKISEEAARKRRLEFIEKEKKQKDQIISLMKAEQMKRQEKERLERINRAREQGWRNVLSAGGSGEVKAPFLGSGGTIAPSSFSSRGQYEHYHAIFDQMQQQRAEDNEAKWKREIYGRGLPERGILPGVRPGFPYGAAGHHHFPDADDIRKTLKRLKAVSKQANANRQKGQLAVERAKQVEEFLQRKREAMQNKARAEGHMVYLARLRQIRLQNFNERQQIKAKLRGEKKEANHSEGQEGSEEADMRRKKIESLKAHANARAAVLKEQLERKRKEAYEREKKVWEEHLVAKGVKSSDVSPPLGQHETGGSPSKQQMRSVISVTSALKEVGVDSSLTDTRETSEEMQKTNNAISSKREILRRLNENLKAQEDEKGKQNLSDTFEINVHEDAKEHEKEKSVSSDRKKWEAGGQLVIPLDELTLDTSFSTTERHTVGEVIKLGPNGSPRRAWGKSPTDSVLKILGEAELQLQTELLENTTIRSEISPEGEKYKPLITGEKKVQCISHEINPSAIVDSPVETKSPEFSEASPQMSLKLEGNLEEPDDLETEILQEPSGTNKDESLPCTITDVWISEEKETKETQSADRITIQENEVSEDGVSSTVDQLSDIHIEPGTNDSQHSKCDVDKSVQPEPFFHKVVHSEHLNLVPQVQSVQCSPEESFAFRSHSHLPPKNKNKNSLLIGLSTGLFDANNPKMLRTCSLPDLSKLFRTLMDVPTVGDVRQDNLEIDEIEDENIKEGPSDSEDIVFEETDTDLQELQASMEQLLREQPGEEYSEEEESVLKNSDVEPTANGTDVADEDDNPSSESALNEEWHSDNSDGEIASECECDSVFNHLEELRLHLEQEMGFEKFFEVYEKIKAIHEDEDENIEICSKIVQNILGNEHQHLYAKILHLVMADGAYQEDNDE

[3] = molecular target: T2, Serine/threonine-protein kinase Nek1 (Homo sapiens); conditions: at 1 µM
[4] = molecular target: T3, Serine/threonine-protein kinase Nek2 (Homo sapiens) (UniProt P51955); conditions: at 0.1 µM
T3 sequence (whole entry): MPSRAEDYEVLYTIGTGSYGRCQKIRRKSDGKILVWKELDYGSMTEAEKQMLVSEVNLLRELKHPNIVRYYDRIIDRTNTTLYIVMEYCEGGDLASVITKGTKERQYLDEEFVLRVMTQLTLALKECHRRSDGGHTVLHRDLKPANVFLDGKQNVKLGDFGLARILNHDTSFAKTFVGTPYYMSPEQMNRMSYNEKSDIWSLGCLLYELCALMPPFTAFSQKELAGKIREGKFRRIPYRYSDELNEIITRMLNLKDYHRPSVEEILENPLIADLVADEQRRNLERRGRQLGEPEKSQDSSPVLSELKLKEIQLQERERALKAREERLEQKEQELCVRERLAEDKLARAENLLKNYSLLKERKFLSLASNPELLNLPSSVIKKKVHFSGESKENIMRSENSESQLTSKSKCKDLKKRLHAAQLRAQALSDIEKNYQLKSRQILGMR

[5] = molecular target: T3, Serine/threonine-protein kinase Nek2 (Homo sapiens); conditions: at 1 µM
[6] = molecular target: Serine/threonine-protein kinase Nek6 (Homo sapiens) (UniProt Q9HC98); conditions: at 0.1 µM
Serine/threonine-protein kinase Nek6 (Homo sapiens), sequence (Q9HC98 whole entry): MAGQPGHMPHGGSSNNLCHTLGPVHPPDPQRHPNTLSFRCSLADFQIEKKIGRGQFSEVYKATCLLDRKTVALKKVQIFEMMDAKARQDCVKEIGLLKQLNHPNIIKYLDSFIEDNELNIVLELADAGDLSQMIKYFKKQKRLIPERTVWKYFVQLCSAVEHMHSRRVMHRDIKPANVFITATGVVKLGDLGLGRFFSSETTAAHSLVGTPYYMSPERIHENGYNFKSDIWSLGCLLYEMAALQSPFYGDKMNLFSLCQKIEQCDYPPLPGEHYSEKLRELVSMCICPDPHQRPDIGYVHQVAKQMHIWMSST

[7] = molecular target: Serine/threonine-protein kinase Nek6 (Homo sapiens) (UniProt Q9HC98); conditions: at 1 µM
[8] = molecular target: Serine/threonine-protein kinase Nek7 (Homo sapiens) (UniProt Q8TDX7); conditions: at 0.1 µM
Serine/threonine-protein kinase Nek7 (Homo sapiens), sequence (Q8TDX7 whole entry, looked up): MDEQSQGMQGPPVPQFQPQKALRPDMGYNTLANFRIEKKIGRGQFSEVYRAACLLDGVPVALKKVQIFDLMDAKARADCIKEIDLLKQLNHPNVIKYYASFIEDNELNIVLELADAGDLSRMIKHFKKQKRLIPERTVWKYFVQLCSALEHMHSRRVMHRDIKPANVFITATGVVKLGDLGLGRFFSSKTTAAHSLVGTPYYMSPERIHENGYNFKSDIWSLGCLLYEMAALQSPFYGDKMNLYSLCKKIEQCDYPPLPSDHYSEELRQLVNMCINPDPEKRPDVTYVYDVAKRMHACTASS

[9] = molecular target: Serine/threonine-protein kinase Nek7 (Homo sapiens) (UniProt Q8TDX7); conditions: at 1 µM
[10] = molecular target: T4, Serine/threonine-protein kinase Nek9 (Homo sapiens) (UniProt Q8TD19); conditions: at 0.1 µM
T4 sequence (whole entry): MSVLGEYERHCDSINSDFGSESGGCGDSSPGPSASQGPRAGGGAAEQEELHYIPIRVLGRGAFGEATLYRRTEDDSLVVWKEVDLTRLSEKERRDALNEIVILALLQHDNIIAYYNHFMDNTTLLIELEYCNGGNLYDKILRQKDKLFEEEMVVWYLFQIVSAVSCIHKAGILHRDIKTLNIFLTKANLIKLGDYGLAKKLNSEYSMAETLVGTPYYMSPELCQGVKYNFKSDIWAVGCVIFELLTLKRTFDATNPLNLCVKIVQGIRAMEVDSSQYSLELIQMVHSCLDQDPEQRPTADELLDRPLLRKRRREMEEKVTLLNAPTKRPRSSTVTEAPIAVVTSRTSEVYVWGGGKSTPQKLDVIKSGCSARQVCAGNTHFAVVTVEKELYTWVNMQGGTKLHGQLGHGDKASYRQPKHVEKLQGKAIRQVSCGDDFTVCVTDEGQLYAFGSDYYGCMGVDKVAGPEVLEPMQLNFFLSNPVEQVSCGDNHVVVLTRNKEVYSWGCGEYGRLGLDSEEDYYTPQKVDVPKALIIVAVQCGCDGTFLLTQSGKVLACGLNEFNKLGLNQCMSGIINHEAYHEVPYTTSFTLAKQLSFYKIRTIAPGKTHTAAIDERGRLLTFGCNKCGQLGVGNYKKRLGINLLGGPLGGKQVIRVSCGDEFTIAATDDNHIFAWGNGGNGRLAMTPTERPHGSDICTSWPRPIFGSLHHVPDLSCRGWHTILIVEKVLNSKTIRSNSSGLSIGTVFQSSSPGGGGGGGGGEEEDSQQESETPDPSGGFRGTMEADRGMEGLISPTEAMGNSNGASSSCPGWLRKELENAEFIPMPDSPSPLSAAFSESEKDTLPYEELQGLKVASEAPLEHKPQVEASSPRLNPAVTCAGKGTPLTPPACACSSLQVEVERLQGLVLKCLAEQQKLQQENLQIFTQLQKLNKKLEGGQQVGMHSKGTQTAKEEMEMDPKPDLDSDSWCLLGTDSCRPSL

[11] = molecular target: T4, Serine/threonine-protein kinase Nek9 (Homo sapiens); conditions: at 1 µM
[12] = molecular target: Serine/threonine-protein kinase PLK1 (Homo sapiens) (UniProt P53350); conditions: at 0.1 µM
Serine/threonine-protein kinase PLK1 (Homo sapiens), sequence (P53350 whole entry): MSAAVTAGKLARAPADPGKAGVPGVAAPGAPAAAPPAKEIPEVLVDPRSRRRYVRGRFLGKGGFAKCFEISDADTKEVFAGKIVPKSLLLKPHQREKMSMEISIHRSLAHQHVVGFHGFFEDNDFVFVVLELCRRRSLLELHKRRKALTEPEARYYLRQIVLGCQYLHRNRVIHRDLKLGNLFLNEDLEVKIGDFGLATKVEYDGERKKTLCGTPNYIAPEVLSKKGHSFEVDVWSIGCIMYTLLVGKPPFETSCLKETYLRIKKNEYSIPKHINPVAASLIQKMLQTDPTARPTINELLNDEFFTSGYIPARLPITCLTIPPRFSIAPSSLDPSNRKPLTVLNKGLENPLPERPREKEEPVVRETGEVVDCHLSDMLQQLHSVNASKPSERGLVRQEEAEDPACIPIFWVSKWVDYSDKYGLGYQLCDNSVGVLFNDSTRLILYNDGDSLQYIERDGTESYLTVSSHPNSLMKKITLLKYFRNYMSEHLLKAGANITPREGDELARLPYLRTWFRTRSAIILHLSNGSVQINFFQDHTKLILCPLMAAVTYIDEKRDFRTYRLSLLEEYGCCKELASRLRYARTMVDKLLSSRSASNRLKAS

[13] = molecular target: Serine/threonine-protein kinase PLK1 (Homo sapiens) (UniProt P53350); conditions: at 1 µM
[14] = molecular target: T5, Dual specificity protein kinase TTK (Homo sapiens) (UniProt P33981); conditions: at 0.1 µM
T5 sequence (whole entry): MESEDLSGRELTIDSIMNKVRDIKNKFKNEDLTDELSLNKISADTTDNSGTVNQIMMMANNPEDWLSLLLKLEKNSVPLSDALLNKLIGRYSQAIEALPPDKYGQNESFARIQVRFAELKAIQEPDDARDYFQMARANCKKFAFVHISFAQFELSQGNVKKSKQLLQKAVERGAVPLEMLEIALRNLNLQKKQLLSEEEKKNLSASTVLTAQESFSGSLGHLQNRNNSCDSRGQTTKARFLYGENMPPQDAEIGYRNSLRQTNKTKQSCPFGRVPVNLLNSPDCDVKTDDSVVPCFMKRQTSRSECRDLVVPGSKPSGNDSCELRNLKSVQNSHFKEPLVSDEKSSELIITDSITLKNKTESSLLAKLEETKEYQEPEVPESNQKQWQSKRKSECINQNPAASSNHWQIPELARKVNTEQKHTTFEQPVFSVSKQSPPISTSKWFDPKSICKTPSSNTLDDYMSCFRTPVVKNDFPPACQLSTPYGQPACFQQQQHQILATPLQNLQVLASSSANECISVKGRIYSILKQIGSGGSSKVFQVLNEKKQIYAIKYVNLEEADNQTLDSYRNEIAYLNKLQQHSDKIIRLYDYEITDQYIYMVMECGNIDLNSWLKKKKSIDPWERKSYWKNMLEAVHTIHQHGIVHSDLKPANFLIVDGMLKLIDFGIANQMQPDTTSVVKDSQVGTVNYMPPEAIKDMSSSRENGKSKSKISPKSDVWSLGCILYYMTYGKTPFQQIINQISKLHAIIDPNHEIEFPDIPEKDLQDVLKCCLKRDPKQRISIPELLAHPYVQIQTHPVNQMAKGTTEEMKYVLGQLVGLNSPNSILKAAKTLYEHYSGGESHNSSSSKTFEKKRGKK

[15] = test system: T6, Receptor-type tyrosine-protein kinase FLT3 (Homo sapiens), P36888 [D835Y]; conditions: at 1 µM
T6 sequence (whole entry): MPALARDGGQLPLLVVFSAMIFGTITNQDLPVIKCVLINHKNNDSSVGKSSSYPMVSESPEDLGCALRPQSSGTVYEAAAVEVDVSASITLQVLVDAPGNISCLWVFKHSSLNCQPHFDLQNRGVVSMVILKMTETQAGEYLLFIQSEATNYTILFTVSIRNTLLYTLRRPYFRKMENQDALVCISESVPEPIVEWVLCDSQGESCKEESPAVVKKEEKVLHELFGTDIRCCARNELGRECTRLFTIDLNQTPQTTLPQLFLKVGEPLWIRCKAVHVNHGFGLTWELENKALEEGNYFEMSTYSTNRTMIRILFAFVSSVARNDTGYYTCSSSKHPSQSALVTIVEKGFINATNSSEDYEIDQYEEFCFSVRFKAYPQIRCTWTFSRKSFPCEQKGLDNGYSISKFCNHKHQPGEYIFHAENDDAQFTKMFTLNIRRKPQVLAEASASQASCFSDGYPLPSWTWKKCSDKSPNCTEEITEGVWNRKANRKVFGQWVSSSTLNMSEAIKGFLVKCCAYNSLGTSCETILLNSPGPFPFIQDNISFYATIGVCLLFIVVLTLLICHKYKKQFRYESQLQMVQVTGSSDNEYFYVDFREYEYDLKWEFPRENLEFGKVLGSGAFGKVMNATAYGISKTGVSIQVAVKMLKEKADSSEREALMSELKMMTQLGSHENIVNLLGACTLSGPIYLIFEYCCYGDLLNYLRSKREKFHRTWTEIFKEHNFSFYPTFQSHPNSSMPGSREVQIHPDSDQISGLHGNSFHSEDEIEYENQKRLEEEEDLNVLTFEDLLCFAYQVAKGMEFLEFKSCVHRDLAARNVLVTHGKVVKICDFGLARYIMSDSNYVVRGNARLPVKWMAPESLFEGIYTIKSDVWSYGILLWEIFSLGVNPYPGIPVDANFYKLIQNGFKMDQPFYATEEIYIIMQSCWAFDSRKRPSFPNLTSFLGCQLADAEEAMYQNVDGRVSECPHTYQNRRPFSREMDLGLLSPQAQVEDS

[16] = molecular target: Vascular endothelial growth factor receptor 3 (Homo sapiens) (UniProt P35916); conditions: at 0.1 µM
Vascular endothelial growth factor receptor 3 (Homo sapiens), sequence (P35916 whole entry): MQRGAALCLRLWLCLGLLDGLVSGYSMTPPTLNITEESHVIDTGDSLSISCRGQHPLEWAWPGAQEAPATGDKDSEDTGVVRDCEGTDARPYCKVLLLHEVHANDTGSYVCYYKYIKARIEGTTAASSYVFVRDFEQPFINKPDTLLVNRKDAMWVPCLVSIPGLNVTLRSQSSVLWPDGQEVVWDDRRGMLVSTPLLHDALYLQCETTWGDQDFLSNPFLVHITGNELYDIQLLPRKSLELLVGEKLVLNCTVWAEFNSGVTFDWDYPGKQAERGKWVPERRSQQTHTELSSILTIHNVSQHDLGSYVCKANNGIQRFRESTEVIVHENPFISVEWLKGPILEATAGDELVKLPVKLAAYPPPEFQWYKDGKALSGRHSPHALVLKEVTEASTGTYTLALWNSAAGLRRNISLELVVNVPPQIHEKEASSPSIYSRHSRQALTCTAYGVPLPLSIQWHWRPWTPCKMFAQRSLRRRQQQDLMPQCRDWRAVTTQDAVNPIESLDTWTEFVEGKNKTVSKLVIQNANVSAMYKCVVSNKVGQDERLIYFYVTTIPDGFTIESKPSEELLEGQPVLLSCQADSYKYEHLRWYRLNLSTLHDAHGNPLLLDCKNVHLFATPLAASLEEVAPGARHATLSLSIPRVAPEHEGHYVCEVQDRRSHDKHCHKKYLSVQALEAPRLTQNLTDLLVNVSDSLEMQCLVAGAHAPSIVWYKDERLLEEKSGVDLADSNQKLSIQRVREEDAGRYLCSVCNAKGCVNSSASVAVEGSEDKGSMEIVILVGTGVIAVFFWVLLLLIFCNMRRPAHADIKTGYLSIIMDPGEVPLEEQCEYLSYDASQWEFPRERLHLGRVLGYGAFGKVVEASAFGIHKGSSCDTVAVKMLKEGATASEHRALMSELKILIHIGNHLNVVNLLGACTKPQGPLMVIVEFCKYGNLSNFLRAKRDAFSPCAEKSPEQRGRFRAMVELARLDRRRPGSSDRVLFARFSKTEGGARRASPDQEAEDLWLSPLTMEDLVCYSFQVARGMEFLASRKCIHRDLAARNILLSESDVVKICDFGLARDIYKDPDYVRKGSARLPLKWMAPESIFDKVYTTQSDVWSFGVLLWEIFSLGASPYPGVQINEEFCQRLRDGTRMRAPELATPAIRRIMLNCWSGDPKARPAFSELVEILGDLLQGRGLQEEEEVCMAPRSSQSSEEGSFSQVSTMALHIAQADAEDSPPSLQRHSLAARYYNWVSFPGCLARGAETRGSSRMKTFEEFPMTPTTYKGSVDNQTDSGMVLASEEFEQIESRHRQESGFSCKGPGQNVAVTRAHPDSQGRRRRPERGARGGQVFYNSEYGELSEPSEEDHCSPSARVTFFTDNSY

[17] = molecular target: Vascular endothelial growth factor receptor 3 (Homo sapiens) (UniProt P35916); conditions: at 1 µM
[18] = molecular target: Macrophage colony-stimulating factor 1 receptor (Homo sapiens) (UniProt P07333); conditions: at 0.1 µM
Macrophage colony-stimulating factor 1 receptor (Homo sapiens), sequence (P07333 whole entry): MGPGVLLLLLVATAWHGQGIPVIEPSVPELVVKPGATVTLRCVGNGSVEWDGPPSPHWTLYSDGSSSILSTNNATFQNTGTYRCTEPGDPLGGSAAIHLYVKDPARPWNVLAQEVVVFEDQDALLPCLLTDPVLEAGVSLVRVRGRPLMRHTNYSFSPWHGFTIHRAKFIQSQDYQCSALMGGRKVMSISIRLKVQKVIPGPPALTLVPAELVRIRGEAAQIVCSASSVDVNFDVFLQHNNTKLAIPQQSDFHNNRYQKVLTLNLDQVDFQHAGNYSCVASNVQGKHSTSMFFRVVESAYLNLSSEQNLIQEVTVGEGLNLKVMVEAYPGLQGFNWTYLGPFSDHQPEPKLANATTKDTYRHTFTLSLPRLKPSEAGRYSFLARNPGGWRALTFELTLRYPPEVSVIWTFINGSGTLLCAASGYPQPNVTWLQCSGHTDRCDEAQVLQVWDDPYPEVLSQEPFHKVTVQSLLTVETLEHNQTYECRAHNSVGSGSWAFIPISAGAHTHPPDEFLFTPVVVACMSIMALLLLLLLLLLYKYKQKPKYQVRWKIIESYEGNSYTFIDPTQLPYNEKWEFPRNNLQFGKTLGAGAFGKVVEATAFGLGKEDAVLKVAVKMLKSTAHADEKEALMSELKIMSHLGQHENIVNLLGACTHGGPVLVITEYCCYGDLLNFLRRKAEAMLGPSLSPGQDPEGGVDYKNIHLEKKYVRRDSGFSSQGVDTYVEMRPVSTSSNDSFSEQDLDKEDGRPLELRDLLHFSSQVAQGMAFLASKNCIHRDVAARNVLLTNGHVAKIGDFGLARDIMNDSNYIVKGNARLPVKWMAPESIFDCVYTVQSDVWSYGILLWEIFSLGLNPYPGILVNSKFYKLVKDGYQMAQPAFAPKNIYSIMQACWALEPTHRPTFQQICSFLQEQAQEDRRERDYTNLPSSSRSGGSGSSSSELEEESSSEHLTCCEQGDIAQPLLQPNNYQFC

[19] = molecular target: Macrophage colony-stimulating factor 1 receptor (Homo sapiens) (UniProt P07333); conditions: at 1 µM
[20] = molecular target: Tyrosine-protein kinase Fyn (Homo sapiens) (UniProt P06241); conditions: at 0.1 µM
Tyrosine-protein kinase Fyn (Homo sapiens), sequence (P06241 2-537 limits assumed): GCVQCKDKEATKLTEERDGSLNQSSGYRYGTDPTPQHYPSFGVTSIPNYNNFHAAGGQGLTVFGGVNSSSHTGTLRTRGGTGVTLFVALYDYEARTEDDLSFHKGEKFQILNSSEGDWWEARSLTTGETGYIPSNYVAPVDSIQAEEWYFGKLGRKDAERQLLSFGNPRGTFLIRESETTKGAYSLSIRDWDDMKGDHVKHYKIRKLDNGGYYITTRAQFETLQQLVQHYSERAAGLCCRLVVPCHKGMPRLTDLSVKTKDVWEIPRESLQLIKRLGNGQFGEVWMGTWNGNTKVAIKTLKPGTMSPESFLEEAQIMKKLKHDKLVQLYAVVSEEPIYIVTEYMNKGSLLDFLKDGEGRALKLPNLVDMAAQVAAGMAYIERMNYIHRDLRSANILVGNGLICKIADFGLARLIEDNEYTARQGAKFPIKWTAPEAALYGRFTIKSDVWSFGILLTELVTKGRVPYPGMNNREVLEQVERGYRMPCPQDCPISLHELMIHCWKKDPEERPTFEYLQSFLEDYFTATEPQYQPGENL

Compound | inhibition [1] | inhibition [2] | inhibition [3] | inhibition [4] | inhibition [5] | inhibition [6] | inhibition [7] | inhibition [8] | inhibition [9] | inhibition [10] | inhibition [11] | inhibition [12] | inhibition [13] | inhibition [14] | inhibition [15] | inhibition [16] | inhibition [17] | inhibition [18] | inhibition [19] | inhibition [20]
COc1ccc(-c2cc3c(N)ncnc3o2)cc1 | -1.16% | 0.22% | 3.78% | -1.56% | -1.7% | -0.18% | -1.06% | -2.18% | -0.87% | 4.69% | 2.28% | -1.11% | -1.15% | 0.22% | 1.63% | 0.51% | 4.44% | 2.06% | 17.9% | 0.82%
CNC(=O)c1cncc(/C=C/c2ccccc2Cl)c1 | 2.69% | -0.35% | 1.83% | -0.6% | -0.78% | 1.4% | 5.65% | -1.23% | -1.28% | 1.21% | 3.22% | -0.94% | -0.72% | 1.16% | 7.46% | 15.2% | 13.6% | 3.45% | 4.05% | 2.42%
